Values without a mark were called inactive.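 Rule for the calls: active = log2 fold change beyond 2 SD from the library mean after excluding viability outliers; inactive = within 2 SD.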
The compounds below were run against PARP1 L713F-nLuc biosensor (HCT116) (UniProt P09874) (assay: PARP1 L713F-nLuc/akaLuc ratio relative to DMSO control (biosensor stabilization) (fold change); higher = more PARP1 biosensor stabilization (target engagement / stabilizer), active = hit call of the paper). Details: stock concentration (mM; final µM = stock mM x 1): 10; 24 h.
Chain of PARP1 L713F-nLuc biosensor (HCT116) (P09874 whole entry L713F, looked up): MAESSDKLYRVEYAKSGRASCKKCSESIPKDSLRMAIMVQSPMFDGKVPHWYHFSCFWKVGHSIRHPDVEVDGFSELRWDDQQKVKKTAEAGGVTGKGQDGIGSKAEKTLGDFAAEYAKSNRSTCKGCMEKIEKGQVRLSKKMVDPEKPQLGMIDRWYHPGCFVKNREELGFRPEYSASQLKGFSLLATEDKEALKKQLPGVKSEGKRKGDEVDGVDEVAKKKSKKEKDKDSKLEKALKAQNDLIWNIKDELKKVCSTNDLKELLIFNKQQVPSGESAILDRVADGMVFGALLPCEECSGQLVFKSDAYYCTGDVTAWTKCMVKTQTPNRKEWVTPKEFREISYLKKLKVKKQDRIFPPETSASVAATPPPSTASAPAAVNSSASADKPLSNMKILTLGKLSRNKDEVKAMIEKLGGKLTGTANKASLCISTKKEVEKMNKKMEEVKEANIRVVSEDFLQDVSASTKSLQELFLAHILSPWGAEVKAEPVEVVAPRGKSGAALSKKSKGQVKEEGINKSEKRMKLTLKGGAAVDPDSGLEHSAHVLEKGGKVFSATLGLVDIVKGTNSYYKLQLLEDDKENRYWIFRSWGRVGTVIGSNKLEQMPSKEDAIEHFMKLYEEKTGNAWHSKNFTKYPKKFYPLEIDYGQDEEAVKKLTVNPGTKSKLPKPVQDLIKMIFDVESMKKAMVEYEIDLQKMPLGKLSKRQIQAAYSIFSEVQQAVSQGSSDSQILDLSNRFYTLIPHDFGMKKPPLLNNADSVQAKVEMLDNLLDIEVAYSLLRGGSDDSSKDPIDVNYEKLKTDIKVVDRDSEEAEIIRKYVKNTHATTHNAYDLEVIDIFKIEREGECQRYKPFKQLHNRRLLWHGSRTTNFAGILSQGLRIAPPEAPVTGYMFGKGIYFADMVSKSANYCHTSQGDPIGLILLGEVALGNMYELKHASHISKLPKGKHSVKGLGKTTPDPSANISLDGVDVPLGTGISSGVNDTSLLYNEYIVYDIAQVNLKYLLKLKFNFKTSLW

Structure (SMILES) | PARP1 L713F-nLuc/akaLuc ratio
CC1(N)CCN(c2cccnc2NC(=O)c2nc(-c3ncccc3C(F)(F)F)cnc2N)CC1 [Darovasertib] | 0.6
CCCCC[C@H](O)CC(=O)CCc1ccc(O)c(OC)c1 [[6]-Gingerol] | 1.5
N#Cc1ccc(C(c2ccc(C#N)cc2)n2cncn2)cc1 [Letrozole] | 1.4
CCc1cncnc1N1CCN(Cc2nc3ccc(C(F)(F)F)cc3[nH]2)CC1 | 0.681
N#CC1(c2ccc(NC(=O)c3cccnc3NCc3ccncc3)cc2)CCCC1 | 0.967
C/C=C(\CC[C@@H](C)[C@H]1CC[C@H]2[C@@H]3CC=C4C[C@@H](O)CC[C@]4(C)[C@H]3CC[C@]12C)C(C)C [Fucosterol] | 1.04
CC1(C)CNc2cc(NC(=O)c3cccnc3NCc3ccncc3)ccc21 [Motesanib Diphosphate (AMG-706)] | 1.5
O=C(O)c1ccc(Nc2ncc3c(n2)-c2ccc(Cl)cc2C(c2c(F)cccc2F)=NC3)cc1 | 1.87
CN1CCN(c2ccc(Nc3ncc4cc(C#N)c(=O)n(C5CCCC5)c4n3)cc2)CC1 | 0.701
COc1cc2cc(Oc3ccc4ccc(=O)oc4c3)c(=O)oc2cc1O [Daphnoretin] | 0.72
CN(c1ccccc1)c1ccc2c(c1)CCC[C@H]2CNc1cnccc1C(=O)O | 0.387
COc1nn(C)cc1Nc1nccc(-c2c[nH]c3c(NC(=O)[C@@H](C)N4CCN(C)CC4)cccc23)n1 [Golidocitinib] | 0.637
Cc1cc(C)c(CNC(=O)c2cc(-c3ccc(N4CCN(C)CC4)nc3)cc3c2c(C)cn3C(C)C)c(=O)[nH]1 | 1.47
COc1ccc(Cn2ccc3ccc(C(=O)NO)cc32)cc1 | 1.04
CO[C@@]12[C@H](COC(N)=O)C3=C(C(=O)C(C)=C(N)C3=O)N1C[C@@H]1N[C@@H]12 [Mitomycin C] | 1.07
COc1cc2c(NC3CCN(C)CC3)nc(N3CCCN(C)CC3)nc2cc1OCCCN(C)C | 0.782
CO[C@@H](C(=O)N1Cc2[nH]nc(NC(=O)c3ccc(N4CCN(C)CC4)cc3)c2C1)c1ccccc1 | 0.781
C[C@@H]1CN(CC(=O)Nc2ccc3c(c2)Cc2cccc(-c4cc(=O)cc(N5CCOCC5)o4)c2S3)C[C@H](C)O1 | 0.788
CCS(=O)(=O)N1CCC([C@@H](C)n2c(C)c(C(=O)NCc3c(OC)cc(C)[nH]c3=O)c3ccccc32)CC1 (racemic) [CPI-169 (racemate)] | 1.12
Cc1cc(Nc2cc(N3CCN(C)CC3)nc(/C=C/c3ccccc3)n2)n[nH]1 | 1.27

Structure (SMILES) | PARP1 L713F-nLuc/akaLuc ratio
COc1cc2c(cc1OCCCN1CCCC1)N=C(N)C21CCC1 | 0.685
CC(C)(Oc1ccc(Cl)cc1)C(=O)Nc1ccc(OCc2ccc(C#N)cc2)cc1 [AMPK activator 4] | 1.2
C[C@@H](NC(=O)c1ncnc(N)c1Cl)c1ncc(C(=O)Nc2cc(C(F)(F)F)c(Cl)cn2)s1 | 0.886
CCCCCCCCCCCCC/C=C/[C@@H](O)[C@@H](N)CO [D-erythro-Sphingosine] | 1.21
CN1CCN(c2ccc3nc(-c4c(N)c5c(F)cccc5[nH]c4=O)[nH]c3c2)CC1 [Dovitinib (TKI258) Lactate] | 0.754
CC(C)Oc1ccc(-c2nn([C@@H](C)c3oc4ccc(F)cc4c(=O)c3-c3cccc(F)c3)c3ncnc(N)c23)cc1F [umbralisib (TGR-1202)] | 1.01
O=S(=O)(NCCSSCCNS(=O)(=O)c1cc(Cl)ccc1Cl)c1cc(Cl)ccc1Cl | 1.18
COC(=O)c1ccc2c(c1)[nH]c1ncnc(NCCCN3CCCCC3)c12 | 1.02
C[C@@H]1COCCN1c1cc(C2([S@](C)(=N)=O)CC2)nc(-c2cc[nH]c3nccc2-3)n1 | 1.79
N#CCNC(=O)c1ccc(-c2ccnc(Nc3ccc(N4CCOCC4)cc3)n2)cc1 [Momelotinib (CYT387)] | 0.585
CC(=O)Nc1ccc(C(=O)Nc2ccc(F)cc2N)cc1 | 0.984
O=[N+]([O-])c1cc(Nc2ccc3nonc3c2[N+](=O)[O-])ccc1Cl | 1.28
CCc1cccc(CC)c1NC(=O)N1Cc2[nH]nc(NC(=O)c3ccc(N4CCN(C)CC4)cc3)c2C1 | 0.92
CN1C[C@@H](Nc2cnn(C)c(=O)c2Br)C[C@@H](c2ccccc2)C1 | 0.711
CNC(=O)c1nnc(NC(=O)C2CC2)cc1Nc1cccc(-c2ncn(C)n2)c1OC [Deucravacitinib] | 0.748
O=c1[nH]cc(F)c(=O)[nH]1 [Fluorouracil (5-Fluoracil, 5-FU)] | 0.702
CC(C)=CCC/C(C)=C/Cc1c(O)c(CC=C(C)C)c2c(c1O)C(=O)C1=C[C@@H]3C[C@H]4C(C)(C)O[C@@](C/C=C(/C)C(=O)O)(C3=O)[C@@]14O2 [Gambogenic acid] | 1.04
CC(O)c1cc(C(=O)N[C@@H](C)Cn2ccc(-c3ccc(C#N)c(Cl)c3)n2)n[nH]1 (some centres undefined) [Darolutamide (ODM-201)] | 0.613
CN(Cc1cnc2nc(N)nc(N)c2n1)c1ccc(C(=O)N[C@@H](CCC(=O)O)C(=O)O)cc1 [Methotrexate] | 0.755

From the supplement of paper PMC11624193, “Coupling cellular drug-target engagement to downstream pharmacology with CeTEAM” (Nature Communications, 2024)
